Bioassay records from PubChem BioAssay.
ATXN viability – reduces viability in counter-screen for ATXN expression inhibitors; S2 cells (HEK-293 line with an ATXN2-luciferase reporter) viability, CellTiter-Fluor protease fluorescence, 24 h; Potency, µM (titrated, usually from 56.7 µM), most hits filed as cytotoxic; 0.49% of 400,000 active; also: nearly all actives have a fitted effect of over 40% in size
TGFb SMAD3 inh – inhibitors of TGF-b signaling; HepG2 CAGA-GFP TGF-b/SMAD3 reporter, GFP fluorescence, 18 h; TGF-beta stimulated, 500 pg/mL final; Potency, µM (series often up to 46.1 µM), actives largely listed as inhibitors; 1.2% of 410,000 active; AID 588855; also: nearly all actives have a fitted effect of over 65% in size
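First, reporter cells (HEPG2 CAGA-GFP) rested 2 h at 37 degrees C. Next, compounds were pinned in and TGF-beta added to 500 pg/mL final. After 18 h, GFP was imaged per cell and summed per well.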
ATXN2 expr inh – inhibitors of ATXN2 expression. HEK-293 ATXN2-luciferase reporter, luminescence, 24 h. Potency, µM (series often up to 57 µM), most hits filed as inhibitors. 0.72% of 360,000 active. AID 1745845; also: nearly all actives have a fitted effect of over 55% in size
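qHTS (up to 57 uM final) was run with 24 h compound exposure of reporter cells at 37 °C. Each well was multiplexed: SteadyGlo luminescence measured ATXN2-luciferase expression after a fluorogenic Gly-Phe-AFC viability readout (25 uM final).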
DT40 TDP1 CPT – growth inhibition of DT40 Tdp1-/-;hTDP1 cells with camptothecin (screen for TDP1 inhibitors); Potency, µM (series often up to 46.2 µM), hits mostly inhibitors; 12% of 420,000 active; chicken DT40 Tdp1-/-;hTDP1 cells + 20 nM CPT, ATP luminescence, 48 h; also: nearly all actives have a fitted effect of over 55% in size
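Cell growth measured by CellTiter-Glo luminescence after a minimum 48 h, 37 C compound exposure with 20 nM CPT in Tdp1-knockout DT40 cells stably expressing hTDP1, seeded 400/well; qHTS titration format.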
HepG2 viability – kills HepG2 cells in TGF-b inhibitor counter-screen | HepG2 CAGA-GFP viability, ATP luminescence, 18 h | Potency, µM (titrated, usually from 46.1 µM), actives largely listed as cytotoxic | 0.76% of 410,000 active | AID 588856
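CellTiter-Glo luminescence gave cytotoxicity after 18 hours at 37 degrees C. The cells were HepG2 CAGA-GFP in 1% FBS DMEM, stimulated with 500 pg/mL TGF-beta after compound addition. %Activity was normalised to no-cell wells (complete cell-killing) and DMSO (no toxicity), and curves were fitted and classified.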
DT40 TDP1 no CPT – qHTS for Inhibitors of human tyrosyl-DNA phosphodiesterase 1 (TDP1): qHTS in cells in absence of CPT | DT40 Tdp1-/- hTDP1 cells, no CPT, ATP luminescence, 48 h | Potency, µM (highest dose often 46.2 µM), actives largely listed as inhibitors | 15% of 420,000 active; also: nearly all actives have a fitted effect of over 55% in size
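Chicken DT40 Tdp1-/- cells complemented with human TDP1, screened without camptothecin (DMSO vehicle only), 400 cells/well. Compounds pin-transferred, cells incubated at 37 °C for at least 48 hr. Growth read as ATP-dependent luminescence (CellTiter-Glo, 30 min at RT).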
A number is an active result; – = inactive; ? = inconclusive; · = no result shown. The list is not random: actives were taken first. Their share in the collection is about 17%. Calls follow the shape of the dose curve; as a rule, active = well fitted curve in the direction sought with a large enough effect; inconclusive = small, poorly fitted or top-dose-only effect, or another doubt; inactive = no such curve, though single readings can be large; an effect the other way counts as inactive or inconclusive.

SMILES	ATXN viability	TGFb SMAD3 inh	ATXN2 expr inh	DT40 TDP1 CPT	HepG2 viability	DT40 TDP1 no CPT
Cc1cc(OC(=O)N(C)C)nc(-c2ccc(C)c(Cl)c2)n1	–	–	–	–	–	–
O=C(c1cc2cc(Cl)ccc2[nH]1)N1CCC2(CC1)OCCO2	–	–	·	18µM	–	?
O=C(c1ccccc1F)N1CCN(Cc2nc3sc4c(c3c(=O)[nH]2)CCCC4)CC1	–	?	–	–	–	–
Cc1ccccc1Cn1cccc(C(=O)Nc2cc(Cl)ccc2C#N)c1=O	–	–	–	–	–	–
CC12CCC3c4ccc(O)c([N+](=O)[O-])c4CCC3C1CCC2=O (configuration not stated)	–	–	·	?	–	?
N#Cc1cc2c(nc1SCC(=O)Nc1cccc(F)c1)C1CCN2CC1	–	?	–	·	–	·
CCOC(=O)[C@]12Cc3cc(Cl)ccc3[C@H]1N(C)C(=O)c1cc(OC)ccc12	?	·	?	23µM	·	16µM
CN(Cc1cccc(-c2ccncc2)c1)C(=O)Oc1ccccc1Cc1ccccc1	18µM	·	?	?	·	16µM
COC(=O)C1=C(c2ccc(F)cc2F)C[C@@H]2CC[C@H]1N2C(=O)NCc1ccc2c(c1)OCO2	–	–	–	?	–	?
Cc1nc2cc(OC(=O)N(C)Cc3cccc(-c4ccncc4)c3)ccc2s1	·	·	–	?	·	18µM
C=C1C(=O)O[C@@H]2C[C@@H](C)[C@@H]3C=CC(=O)[C@@]3(C)[C@@H](OC(=O)CC(=O)O[C@H]3[C@@H]4C(=C)C(=O)O[C@@H]4C[C@@H](C)[C@@H]4C=CC(=O)[C@]43C)[C@H]12	·	0.25µM	0.32µM	0.058µM	0.56µM	0.073µM
C[C@]12CC[C@H]3C(CCC4(O)CC(O)CC[C@]34C=O)C1=CC[C@H]2c1ccc(=O)oc1 (some centres not stated)	?	?	·	–	7.1µM	–
CCCOc1ccccc1OCC(=O)N1CCN(CC(=O)N2CCOCC2)CC1	–	–	·	–	–	–
CS(=O)(=O)c1ccc(C2=C(CNC(=O)c3nccs3)[C@H]3CC[C@@H](C2)N3Cc2ccccc2)cc1	?	?	–	–	–	?
CC12CCCCC1N(O)CN2O (configuration not stated)	–	–	–	–	–	–
Cc1ccc(Cn2cccc(C(=O)Nc3ccc4c(c3)OCO4)c2=O)cc1	–	–	–	–	–	–
CC(=O)OC1=CC[C@H]2[C@@H]3CC[C@H]4C[C@H](OC(C)=O)[C@@H](OC(C)=O)C[C@]4(C)[C@H]3CC[C@]12C	–	–	–	15µM	–	12µM
CCCCCN1C(=O)c2cc(OC)ccc2[C@@]2(C(=O)OCC)Cc3cc(OC)ccc3[C@@H]12	·	·	?	10µM	·	5.2µM
CC1=CC(=O)C2=C(C)C[C@@H](O)[C@@H]3[C@@H](OC(=O)[C@H]3C)[C@H]12	–	·	·	·	·	·
CCOc1ccc(OC(=O)c2ccc3c(=O)n4c(nc3c2)CCC4)cc1	–	–	–	?	–	?
COc1cc(C2c3cc4c(c(O)c3CC3COC(=O)C32)OCO4)cc(OC)c1OC (configuration not stated)	?	–	–	0.092µM	–	0.12µM
Cc1nc2cc([N+](=O)[O-])ccc2c(=O)n1-c1cccc(Br)c1	–	–	–	?	–	18µM
O=c1c2ccccc2nc(N2CCCC2)n1-c1ccccc1	–	?	–	?	–	15µM
Oc1ccc2c3c1O[C@H]1c4[nH]c5ccccc5c4C[C@@]4(O)[C@@H](C2)N(CC2CC2)CC[C@]314	–	–	–	–	–	–
C[C@]12CCC3[C@@H](CC[C@@H]4C[C@H](O)CC[C@]34C)[C@@H]1CCC2=O (some centres not stated)	–	–	–	?	–	?
CCOc1ccc(-c2nc3cc(NC(=O)COc4cccc(C)c4)ccc3o2)cc1	–	–	–	3.7µM	–	16µM
CC(=O)OC1CC2(C)C(C(C)=O)CCC2C2CCC3=CC(=O)CCC3(C)C12 (configuration not stated)	–	–	–	?	–	?
CCOc1ccc2nc(N3CCC(C(=O)Nc4ccc(Br)cc4F)CC3)sc2c1	·	–	·	12µM	–	13µM
CCn1nc(-c2ccccc2)nc2c(=O)n(C)c(=O)nc1-2	·	0.56µM	28µM	1.3µM	–	2.6µM
COc1cc([C@@H]2c3cc4c(c(O)c3C[C@H]3COC(=O)[C@@H]32)OCO4)cc(OC)c1OC	·	?	·	0.16µM	–	0.13µM
